Most compounds without a hit are left out; they make up all but 3.1% or so of the library.
Beta apoptosis: inhibitors of cytokine-induced beta cell apoptosis, primary screen, luminescence | protection from apoptosis, % (concentration not given with the values) | INS-1E cytokine-induced death, ATP luminescence, 48 h; percent of positive-control rescue, neutral wells zero | actives 0.8% (n = 300,000) | AID 435005, 2010;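 active means Every replicate reaches about 75%, or at least half do and their mean reaches it too, limit read from the data; inconclusive means At least half of replicates reach the limit but their mean does not; inactive means Under half of replicates reach the limit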;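 further: 0% = cytokine-treated negative control wells and 100% = positive control rescue; higher means more ATP so stronger rescue from cytokine killing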
CSC inhib: cancer stem cell viability inhibitors, primary screen, luminescence | cancer stem cell-like cells viability | AID 2717, 2010 | inhibition, % at 7.5 µM | actives 1.1% (n = 300,000); in the data active means inhibition above about 75%; inconclusive means no clear call, values can overlap the other calls; tested in HMLE shEcad cells
PP5 inh: PP5 phosphatase inhibitors, primary screen, biochemical, fluorescence; AID 1987, 2009; purified PP5c, OMFP substrate fluorescence; inhibition, % at 6.7 µM; Serine/threonine-protein phosphatase 5 (Homo sapiens), P53041; actives 0.18% (n = 320,000);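 active means inhibition above the campaign's mean inhibition across all tested compounds plus 3 SD, cut at about 9.5% in these data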;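 further: 0% = DMSO only and 100% = 100 µM cantharidin control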
Target sequence (P53041 whole entry, looked up): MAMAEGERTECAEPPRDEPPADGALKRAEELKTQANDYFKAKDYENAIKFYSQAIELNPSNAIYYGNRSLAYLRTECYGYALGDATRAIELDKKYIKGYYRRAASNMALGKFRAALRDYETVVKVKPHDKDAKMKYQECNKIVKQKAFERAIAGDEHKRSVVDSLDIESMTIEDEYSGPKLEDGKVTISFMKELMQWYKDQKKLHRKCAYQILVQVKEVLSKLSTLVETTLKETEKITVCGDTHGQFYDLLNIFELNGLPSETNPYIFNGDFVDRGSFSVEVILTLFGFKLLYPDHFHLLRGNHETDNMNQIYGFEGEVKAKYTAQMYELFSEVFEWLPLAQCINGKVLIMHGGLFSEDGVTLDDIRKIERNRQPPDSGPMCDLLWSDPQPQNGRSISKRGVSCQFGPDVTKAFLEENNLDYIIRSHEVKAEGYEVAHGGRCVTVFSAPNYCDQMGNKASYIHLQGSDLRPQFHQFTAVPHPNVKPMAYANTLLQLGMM
PP1 counter: PP1-alpha phosphatase inhibitors, primary screen, counter-screen for PP5 inhibitor project, biochemical, fluorescence, OMFP substrate, single point | Serine/threonine-protein phosphatase PP1-alpha catalytic subunit (Homo sapiens), P62136 | purified PP1alpha | inhibition, % at 6.7 µM | actives 0.9% (n = 320,000) | AID 2235, 2010;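 active means inhibition above the mean inhibition of all tested compounds plus 3 SD, computed separately for each screening campaign, cut at about 15% in these data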
SKKanGAS inh: S. pyogenes SKKanGAS growth inhibitors in kanamycin, primary screen, streptokinase expression inhibitor project, SKKanGAS strain, BacTiter-Glo luminescence; 6 h; inhibition, % at 7.5 µM; actives 1.3% (n = 300,000);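 active means mean replicate score, as percent of positive control median, at least 50; inconclusive means mean below 50 but one replicate at or above 50; inactive means mean and every replicate below 50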;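 further: strain carries kanamycin resistance gene driven by streptokinase promoter and grows in 40 µg/ml kanamycin; loss of luminescence reflects streptokinase promoter inhibition or plain growth inhibition; 0% = median of DMSO wells and 100% = positive control at its reference dose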
* marks the source's active call; other numbers are inactive results; ? = inconclusive; nt = not tested or not shown.

SMILES | Beta apoptosis | CSC inhib | PP5 inh | PP1 counter | SKKanGAS inh
COC(=O)[C@@H]1[C@@H](C#N)C2(c3ccccc3-c3ccccc32)N(c2ccc(Cl)cc2)N1C#N | -10.1 | 104.8* | 3.0 | 2.8 | ?
NC(=O)c1cccc(CS(=O)(=O)c2ccc(Cl)cc2)c1 | -9.2 | 0.7 | 0.5 | 0.8 | -3.1
COc1ccccc1/C=N/NC(=O)c1cccc(OC(F)(F)C(F)F)c1 | -2.7 | -3.5 | 3.6 | -1.9 | -5.0
CC(C)(C)OC(=O)CNC(=O)c1[nH]cnc1C(=O)N[C@@H](CCCCNC(=O)OC(C)(C)C)C(=O)OC(C)(C)C | 2.4 | -13.8 | 7.9 | 6.5 | 1.0
COc1ccc(N2C(=O)CSC2c2ccccc2[N+](=O)[O-])cc1 (stereo not given) | -5.8 | -22.4 | -1.0 | -2.5 | 0.0
CCC1=NN(C(=O)c2ccc(C)cc2)C(O)(c2ccc(Br)cc2)C1 (stereo not given) | nt | nt | 2.2 | -2.4 | -3.5
COc1ccc(C(=O)Nc2nnc(C3=COCCO3)o2)cc1OC | -3.1 | -2.4 | -1.8 | -2.0 | 0.9
Cc1ccc2nc(-c3ccccn3)c(NC3CCCC3)n2c1 | 102.3* | 28.6 | 4.3 | 14.6 | 96.3*
COCCCn1c(SCCc2ccccc2)nc2cc(OC)c(OC)cc2c1=N | 4.6 | 83.4* | 3.0 | 4.2 | 0.4
COc1cc(C(=O)NC(=S)Nc2ccc(Cc3ccncc3)cc2)cc(OC)c1OC | -2.0 | 26.6 | -3.7 | 9.8 | 51.0*
O=C1/C(=C/c2ccccc2)SC(=S)N1CC(=O)N1CCCCC1c1cccnc1 (stereo not given) | -29.7 | 10.4 | 1.6 | 16.9* | 4.2
COc1cc(OC)cc(C(=O)NCCNc2nc3cc(C)cc(C)c3cc2C#N)c1 | 7.6 | 77.3* | 2.5 | 5.0 | 15.2
CN(C)N1C(N)=C(C#N)C(c2ccc(Br)cc2)C2=C1CC(C)(C)CC2=O (stereo not given) | 11.5 | -1.8 | 0.5 | -1.1 | 3.2
NC(=O)CC(NC(=O)c1ccc(Br)cc1)c1ccc(N2CCCCCCC2)c([N+](=O)[O-])c1 (stereo not given) | 1.4 | 131.1* | 6.2 | 7.0 | 46.4
O=C(OCC(=O)N1N=C(c2ccc(Cl)cc2)CC1c1ccco1)c1ccco1 (stereo not given) | -5.2 | -7.7 | 1.5 | -2.8 | 7.5
COc1ccc(-c2oc3ccc(N4CCOCC4)cc3c2C#Cc2ccc(N)cc2)cc1 | -2.0 | -6.5 | 0.6 | 0.6 | 41.5
C(=N\Nc1ncnc2sc3c(c12)CCC3)/c1cccs1 | 95.8* | 94.3* | 2.3 | 2.1 | ?
Cc1cc(-c2n[nH]c(=S)n2/N=C/c2ccc(Cl)c([N+](=O)[O-])c2)n[nH]1 | 4.2 | -1.7 | 0.0 | 2.1 | 6.9
CSc1nc(Sc2ccccc2Cl)c2ccccc2n1 | -8.8 | nt | 1.5 | -3.5 | 59.2*
O=c1[nH]c(C2CCN(S(=O)(=O)c3ccccc3)CC2)nc2c1nnn2Cc1ccc2c(c1)OCCO2 | -5.5 | 2.2 | 2.9 | 6.4 | 13.8
CN(C)c1ccc(/C=C/C=C2/SC(=S)N(c3ccccc3)C2=O)cc1 | 20.4 | 82.3* | 3.1 | 5.2 | 24.6
O=C(NCC(c1cccs1)N1CCOCC1)c1ccc(Cl)cc1 (stereo not given) | 2.6 | -7.0 | -0.8 | -0.6 | 16.9
CC(C)CN(Cc1cc(=O)oc2cc(-c3ccccc3)c(O)cc12)CC(C)C | 41.8 | 109.4* | 1.2 | 2.1 | 76.4*
Cc1nc(SCc2nc3ccc(C(F)(F)F)cc3[nH]2)c2oc3ccccc3c2n1 | 16.4 | 103.6* | nt | nt | nt
Cc1ccccc1N1CCN(C(=O)c2ccc(Oc3ccc(C(F)(F)F)cn3)cc2)CC1 | 4.3 | 87.3* | 4.0 | 3.4 | 5.6
SMILES | Beta apoptosis | CSC inhib | PP5 inh | PP1 counter | SKKanGAS inh
COc1ccc(N(Cc2ccccc2)S(=O)(=O)c2cccc(C(=O)Nc3ncccc3C)c2)cc1 | -8.1 | nt | 2.8 | -0.7 | nt
CC(C)N=c1scc(-c2ccco2)n1/N=C/c1ccc(O)c(O)c1 | 10.5 | 98.8* | 0.4 | -0.6 | nt
CCC(=O)NC(c1cc(Cl)c2cccnc2c1O)C1CC1 (stereo not given) | 103.5* | 32.1 | -0.6 | -0.2 | nt
Cc1nnc(SCC2=C(C(=O)O)N3C(=O)C(NC(=O)c4cccc(F)c4F)C3SC2)s1 (stereo not given) | -5.4 | nt | -0.3 | -3.4 | 120.3*
Cc1cccc(NC(=O)COn2nnc3ccc(S(C)(=O)=O)cc32)c1 | 0.2 | -10.5 | -1.5 | -2.9 | -3.2
Cc1ccc(C)c(-c2nnc(NC(=O)CCS(=O)(=O)c3ccccc3)o2)c1 | -3.3 | 39.5 | 0.0 | 4.3 | 51.3*
O=C(NCC(c1cccs1)N1CCOCC1)c1ccc(Cl)s1 (stereo not given) | 1.7 | 77.9* | 2.9 | -0.8 | -9.0
Cc1ccc(S(=O)(=O)N2CCOCC2)cc1NC(=O)COC(=O)CCOc1ccc(C(C)(C)C)cc1 | -2.6 | 5.6 | 4.7 | 0.1 | 12.7
Cc1ccc(C#CC[N+]2(CC#Cc3ccc(C)cc3)CCCCC2)cc1 | 113.0* | 15.7 | 2.5 | -0.8 | -0.9
O=C(N/N=C\c1ccc2c(c1)OCO2)c1ccc(Cn2cc(Br)c([N+](=O)[O-])n2)o1 | 4.2 | 84.5* | -1.2 | -1.4 | 6.4
CC1=CC(C)(C)n2c(O)c(N=N)c3c(C)c(C)cc1c32 | -0.5 | 3.6 | 3.8 | 2.5 | 67.7*
COc1ccc(CCNC(=O)CSc2nc3ncccc3[nH]2)c(OC)c1 | 0.2 | -4.1 | 0.2 | -5.8 | -7.4
COc1cc2cccc(OC)c(=O)c2c(O)c1OC | -1.5 | 13.2 | -1.8 | 0.5 | -0.3
Cc1ccc2nc(NC(=O)CCNS(=O)(=O)c3cccs3)sc2c1 | 11.7 | -7.5 | 1.4 | 3.3 | 5.1
CCc1cc2c(=O)n(Cc3ccco3)c(SCC(=O)NCC3CCCO3)nc2s1 (stereo not given) | -4.0 | -2.4 | 3.9 | 5.4 | 2.0
O=C(Nc1ncnc2c1C(c1ccccc1)c1c(ccc3ccccc13)O2)c1ccccc1 (stereo not given) | 81.7* | nt | nt | nt | nt
Cn1cccc1C1C=C(c2ccc(C(C)(C)C)cc2)Nc2ncnn21 (stereo not given) | 127.1* | 12.3 | -2.5 | -1.4 | 28.0
O=C(CNC(=S)N(CCCN1CCOCC1)Cc1cccs1)NC1CCCCC1 | -2.3 | -11.9 | 1.3 | 3.1 | 0.4
O=C(Nc1cc(C(F)(F)F)cc(C(F)(F)F)c1)Nc1cnn(-c2ccc([N+](=O)[O-])cc2)c1C(F)(F)F | 115.7* | 101.9* | -1.3 | -4.5 | 32.5
CCOC(=O)c1c(-c2ccc(Cl)cc2)csc1NC(=O)CNCc1ccco1 | 1.7 | 77.3* | 2.4 | 0.3 | 24.0
CC(C)OC(=O)C(=O)NNc1ccccc1 | -3.4 | 98.8* | 2.8 | -5.3 | -8.0
COCCC(=O)N1CCC(Oc2ccc(C(=O)N3CCCCC3COC)cc2)CC1 (stereo not given) | 0.6 | 3.6 | -1.1 | 1.1 | 1.7
C=C[C@@H]1c2cc(C)ccc2N(S(=O)(=O)c2ccc(C)cc2)[C@H](c2ccc(OC(C)=O)cc2)C1(C#N)C#N | 16.9 | 113.3* | 1.2 | 2.7 | nt
O=C(NC(CSCc1ccccc1)C(=O)N/N=C/c1ccc(O)cc1O)c1ccc([N+](=O)[O-])cc1 (stereo not given) | 78.5* | 105.3* | 0.8 | 8.0 | 70.7*
CCN(CC)CCn1nc2c3c(cccc3c1=O)-c1ccccc1-2 | 112.9* | 105.2* | 2.7 | -4.8 | nt
COc1cccc(NC(=O)CN(C)C(C)C(=O)N2CCCC2)c1 (stereo not given) | -5.2 | nt | 0.4 | -2.8 | nt

Compound activity deposited in PubChem BioAssay by several laboratories.
